PubChem BioAssay (NCATS)
Several values for one entry are separate records, joined by “and”; a condition that tells them apart may be missing. Equal entries are not always repeated. Records with an inconclusive call do not appear. The source holds several records for some structures; these can differ, active in one and inactive in another. Activity calls are given as the source filed them. Unless noted, calls follow the shape of the dose curve; as a rule, active = well fitted curve in the direction sought with a large enough effect; inconclusive = small, poorly fitted or top-dose-only effect, or another doubt; inactive = no such curve, though single readings can be large; an effect the other way counts as inactive or inconclusive. *1 amine or outer side, *2 acyl side, *3 side chain or, on linkers, in order; H or OH if unused. Where a SMILES comes first, the peptide text is derived from it. Bridges are numbered along the chain shown (N, C = ends). [ ]: non-standard residue; d: D form. The star is where a group is joined. ξ: configuration not given here. X10 = NC1=NCCC(C(N[*:1])C(=O)[*:2])N1; ΔAla(3-NHCONH2) = NC(=O)NC=C(N)C(=O)O; ξβ3hOrn = NCCCC(N)CC(=O)*; Dap = NC[CH](N)C(=O)O

Tests used:
OV90 = assay: Primary qHTS to identify gynecologic anti-cancer compounds using libraries of approved drugs and bioactive compounds (AID 1345084); conditions: Gynecologic cancer cell panel viability, ATPlite luminescence, 48 h; series mostly up to 57.5 µM; also: nearly all actives have a fitted effect of over 55% in size; also: potency is read from the fitted curve at half-maximal effect; as to activity change, negative = cytotoxicity: % is scaled to controls: 0 for no effect and ±100 for the full control effect
Method in brief: (§1)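 ATP-based viability (ATPlite), 1,000 cells/well, 16 h pre-incubation, 48 h compound at 37 C, 5% CO2, 15 min RT before read.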

PA-1 = assay: as above; conditions: Gynecologic cancer cell panel viability, ATPlite luminescence, 48 h; series mostly up to 57.5 µM
Method in brief: as §1

SKOV3 = assay: as above; conditions: Gynecologic cancer cell panel viability, ATPlite luminescence, 48 h; series mostly up to 57.5 µM
Method in brief: as §1

Tov-21-G = assay: as above; conditions: Gynecologic cancer cell panel viability, ATPlite luminescence, 48 h; series mostly up to 57.5 µM
Method in brief: as §1

Tov112D = assay: as above; conditions: Gynecologic cancer cell panel viability, ATPlite luminescence, 48 h; series mostly up to 57.5 µM
Method in brief: as §1

[1] = Drug repurposing screens with cells derived from glioblastoma tumor samples (AID 1345199); conditions: GBM patient neurospheres viability, ATP luminescence, 48 h; also: nearly all actives have a fitted effect of over 40% in size; also: potency is read from the fitted curve at half-maximal effect; as to activity, negative = cell killing: % is scaled to controls: 0 for no effect and ±100 for the full control effect
Method in brief: (§2)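 Four patient lines of CD133+ GBM neurospheres were screened at several concentrations; hits were retested in those lines plus three slower-growing GBM lines, using 48-hour treatment and ATP-based viability.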

astro = assay: as above; conditions: viability, ATP luminescence, 48 h; series mostly up to 45.9 µM
Method in brief: as §2

[2] = biological target: Nuclear receptor subfamily 1 group I member 2 (Rattus norvegicus) (UniProt Q9R1A7); assay: qHTS assay for small molecule activators of the rat pregnane X receptor (rPXR) signaling pathway (AID 651751; call rule not given here; also: 0% is about no effect); conditions: rPXR reporter cells, luciferase (One-Glo), 24 h
[3] = qHTS assay for small molecule activators of the human pregnane X receptor (PXR) signaling pathway (AID 720659; call rule not given here; also: 0% is about no effect)
[4] = qHTS assay to identify inhibitors of the type 1 interferon - major histocompatibility complex class I in skeletal muscle: Counter screen cell viability and HiBit confirmation (AID 1347412); conditions: iHSKM muscle cells + IFN-b, HiBiT or CellTiter-Glo, 24 h; Potency: HiBiT; Viability, at 45.9 µM (top of the series); also: % is scaled to controls: 0 for no effect and ±100 for the full control effect; nearly all actives have a fitted effect of over 60% in size
Method in brief: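 Luminescence read-out: Nano-Glo HiBiT lytic signal from C-terminally HiBiT-tagged HLA-B in CRISPR-edited human myoblasts, plus CellTiter Glo ATP as viability counter screen. IFN-beta 4.0 ng/ml; 24 hrs treatment at 37 C, 5% CO2.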

[5] = at 45.9 µM (top of the series), tumour line D
[6] = at 46.1 µM (top of the series), tumour line C
[7] = at 45.9 µM (top of the series), tumour line B

Sequence of Nuclear receptor subfamily 1 group I member 2 (Rattus norvegicus) (Q9R1A7 whole entry, looked up): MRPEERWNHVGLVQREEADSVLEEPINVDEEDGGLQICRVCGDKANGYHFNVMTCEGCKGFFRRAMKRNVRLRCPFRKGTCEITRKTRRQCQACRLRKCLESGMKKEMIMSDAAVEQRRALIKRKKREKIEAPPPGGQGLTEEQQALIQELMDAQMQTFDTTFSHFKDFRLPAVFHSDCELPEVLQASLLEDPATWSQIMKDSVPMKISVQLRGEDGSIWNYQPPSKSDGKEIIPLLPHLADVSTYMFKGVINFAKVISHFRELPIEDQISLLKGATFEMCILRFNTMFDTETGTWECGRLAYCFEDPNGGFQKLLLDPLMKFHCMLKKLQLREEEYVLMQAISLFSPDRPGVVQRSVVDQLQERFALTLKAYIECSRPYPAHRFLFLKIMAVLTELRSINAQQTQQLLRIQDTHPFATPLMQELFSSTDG

C[N+]1(C)CCC(OC(=O)C(O)(c2ccccc2)C2CCCC2)C1 (centres undefined)
inactive: Potency (OV90) | Potency (PA-1) | Potency (SKOV3) | Potency (Tov-21-G) | Potency (Tov112D) | activity, negative = cell killing [1, 5] -7.1% | activity, negative = cell killing [1, 6] -3.15% and -15.3% | Potency (astro)
active: Potency ([1]; tumour line A) 11.2 µM

CC(=O)N[C@@H](CCC(N)=O)C(=O)O
inactive: Potency (OV90) | Potency (PA-1) | Potency (SKOV3) | Potency (Tov-21-G) | Potency (Tov112D) | activity, negative = cell killing [1, 7] -17.6% | activity, negative = cell killing [1, 5] -7.79% | activity, negative = cell killing [1, 6] -4.41% | Potency (astro)

CO[C@@H]1[C@@H](O[C@@H]2O[C@H](C)[C@@H](O[C@H]3C[C@@](C)(O)[C@@H](O)[C@H](C)O3)[C@H](N(C)C)[C@H]2O)[C@@H](CC=O)C[C@@H](C)[C@@H](O[C@@H]2CC[C@H](N(C)C)[C@@H](C)O2)/C=C/C=C/C[C@@H](C)OC(=O)C[C@H]1OC(C)=O
active: Potency ([1]; tumour line A) 15.8 µM
inactive: Potency (OV90) | Potency (PA-1) | Potency (SKOV3) | Potency (Tov-21-G) | Potency (Tov112D) | activity, negative = cell killing [1, 7] -18.6% | Potency (astro)

Cc1ccccc1N1CCN(CCc2nnc3n2CCCC3)CC1
inactive: Potency (OV90) | Potency (PA-1) | Potency (SKOV3) | Potency (Tov-21-G) | Potency (Tov112D) | activity, negative = cell killing [1, 7] -2% | activity, negative = cell killing [1, 6] 19.6% | Potency (astro)

CCCCCC1Nc2cc(C(F)(F)F)c(S(N)(=O)=O)cc2S(=O)(=O)N1 (centres undefined)
inactive: Potency (OV90) | Potency (PA-1) | Potency (SKOV3) | Potency (Tov-21-G) | Potency (Tov112D) | activity, negative = cell killing [1, 7] -8.57% | activity, negative = cell killing [1, 5] -19.1% | activity, negative = cell killing [1, 6] -6.63% | Potency (astro)

Nc1ccc(O)cc1
inactive: Potency (OV90) | Potency (PA-1) | Potency (SKOV3) | Potency (Tov-21-G) | Potency (Tov112D) | max response [2] 4.17%
active: Potency (astro) 35.5 µM

NCC(=O)O
inactive: Potency (OV90) | Potency (PA-1) | Potency (SKOV3) | activity, negative = cell killing [1, 7] 10.4% | activity, negative = cell killing [1, 5] 4.74% | activity, negative = cell killing ([1]; at 46 µM (top of the series), tumour line A) 1.41% | activity, negative = cell killing [1, 6] -6.24% | Potency (astro)

C[C@H]1C[C@H](O)c2ccsc2S1(=O)=O
inactive: Potency (OV90) | Potency (PA-1) | Potency (Tov-21-G) | Potency (Tov112D)

C[C@@H](O[C@H]1OCCN(Cc2n[nH]c(=O)[nH]2)[C@H]1c1ccc(F)cc1)c1cc(C(F)(F)F)cc(C(F)(F)F)c1
inactive: Potency (OV90) | Potency (PA-1) | Potency (Tov-21-G)

CCCCN(CCN(CCCC)C(=O)N1CCOCC1)C(=O)N1CCOCC1
inactive: Potency (OV90) | Potency (PA-1) | Potency (Tov-21-G) | Potency (Tov112D)

Cc1nc(C2CCCCC2)c(-c2ccc(S(N)(=O)=O)c(F)c2)o1
inactive: Potency (OV90) | Potency (PA-1) | Potency (Tov-21-G) | Potency (Tov112D)

CCCN(CCC)C(=O)C(CCC(=O)OCCCN1CCN(CCOC(=O)Cc2c(C)n(C(=O)c3ccc(Cl)cc3)c3ccc(OC)cc23)CC1)NC(=O)c1ccccc1 (centres undefined)
inactive: Potency (OV90) | Potency (PA-1) | Potency (Tov-21-G) | Potency (Tov112D)

Nc1c(I)cc(I)c(C(=O)N(CCC(=O)O)c2ccccc2)c1I
inactive: Potency (OV90) | Potency (PA-1) | Potency (Tov-21-G) | Potency (Tov112D)

O=C(OCC(O)CO)c1ccccc1Nc1ccnc2c(C(F)(F)F)cccc12 (centres undefined)
inactive: Potency (OV90) | Potency (PA-1) | Potency (Tov-21-G) | Potency (Tov112D)

C[C@@]12CCC[C@H]1[C@@H]1CC[C@H]3C[C@@H](O)CC[C@]3(C)[C@H]1CC2
inactive: Potency (OV90) | Potency (PA-1) | Potency (SKOV3) | Potency (Tov-21-G) | Potency (Tov112D) | Potency (astro)

Nc1ccc([N+](=O)[O-])c(C(F)(F)F)c1
inactive: Potency (OV90) | Potency (PA-1) | Potency (Tov-21-G) | Potency (Tov112D)

O=C1NC(c2cccc([N+](=O)[O-])c2)=CCN1c1ccccc1O
inactive: Potency (OV90) | Potency (PA-1) | Potency (Tov-21-G)

NCCCC(N)CC(=O)NCC1NC(=O)C(CO)NC(=O)C(N)CNC(=O)C(C2CCN=C(N)N2)NC(=O)C(=CNC(N)=O)NC1=O (stereo not drawn) (H-[Dap]S[Dap](ξβ3hOrn)[ΔAla(3-NHCONH2)][X10]; lactam 1-C; configuration not given here)
inactive: activity change, negative = cytotoxicity (OV90) -2.62% [at 0.462 µM] | activity change, negative = cytotoxicity (PA-1) 8.19% [at 0.462 µM] | activity change, negative = cytotoxicity (Tov-21-G) 4.2% [at 0.462 µM] | activity change, negative = cytotoxicity (Tov112D) 4.39% [at 0.462 µM]

CC1CCCCN1CCCOC(=O)c1ccc(OC2CCCCC2)cc1 (centres undefined)
inactive: Potency (OV90) | Potency (PA-1) | Potency (Tov-21-G) | Potency (Tov112D)

CN1Cc2cc(C(=O)N3CCC(C4CCNCC4)CC3)ccc2NC(CC(=O)O)C1=O (centres undefined)
inactive: Potency (OV90) | Potency (PA-1) | Potency (Tov-21-G) | Potency (Tov112D)

CCCC(=O)OCOC(=O)C1=C(C)NC(C)=C(C(=O)OC)C1c1cccc(Cl)c1Cl (centres undefined)
inactive: Potency (OV90) | Potency (PA-1) | Potency (Tov-21-G) | Potency (Tov112D)

CCCCCCCCCCCC[N+](C)(C)Cc1ccccc1
active: Potency (OV90) 14.1 µM | Potency (PA-1) 8.91 µM | Potency (SKOV3) 3.16 µM | Potency (Tov-21-G) 7.94 µM | Potency (Tov112D) 25.1 µM | Potency (astro) 11.2 µM
inactive: max response [2] 0.668% | outcome [3]

CC(C)(C)CC(=O)OCC(=O)[C@@]1(O)CC[C@H]2[C@@H]3CCC4=CC(=O)C=C[C@]4(C)[C@H]3[C@@H](O)C[C@@]21C
inactive: Potency (OV90) | Potency (PA-1) | Potency (SKOV3) | Potency (Tov-21-G) | Potency (Tov112D) | Potency [4]

Cc1ncc([N+](=O)[O-])n1C
inactive: Potency (OV90) | Potency (PA-1) | Potency (Tov-21-G) | Potency (Tov112D)

O=[N+]([O-])c1ccc(-c2nc(-c3ccc(F)cc3)c(-c3ccncc3)[nH]2)cc1
inactive: Potency (OV90) | Potency (PA-1) | Potency (Tov-21-G) | Potency (Tov112D)

CCN(CC)CC(=O)OCC(=O)[C@@]1(O)CC[C@H]2[C@@H]3CCC4=CC(=O)CC[C@]4(C)[C@H]3[C@@H](O)C[C@@]21C
inactive: Potency (OV90) | Potency (PA-1) | Potency (SKOV3) | Potency (Tov-21-G) | Potency (Tov112D) | Potency [4]

NC(=O)NS(=O)(=O)c1ccc(Cl)cc1
inactive: Potency (OV90) | Potency (PA-1) | Potency (Tov-21-G) | Potency (Tov112D)

COC(=O)[C@H]1[C@H]2C[C@@H]3c4[nH]c5cc(OC)ccc5c4CCN3C[C@H]2C[C@@H](OC(=O)/C=C/c2ccc(O)c(OC)c2)[C@@H]1OC
inactive: Potency (PA-1) | Potency (Tov112D)
active: Potency (OV90) 31.6 µM | Potency (SKOV3) 35.5 µM

CN1CCC(=C2c3ccccc3CCc3cccnc32)CC1
active: Potency ([1]; tumour line A) 11.2 µM
inactive: Potency (OV90) | Potency (PA-1) | Potency (SKOV3) | Potency (Tov112D) | activity, negative = cell killing [1, 7] -11.9% | activity, negative = cell killing [1, 5] -28.7% | activity, negative = cell killing [1, 6] -24% | Potency (astro)
